miR-21 reporter – qHTS Assay for Modulators of miRNAs and/orActivators of miR-21 | Potency, µM (doses to about 38.3 µM), inactives show at the top dose activity change, positive = activation, hits mostly activators | 340,000 tested, under 10 active | HeLa miR-21 FLuc reporter, luciferase, 48 h | AID 2288, 2010;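 also: % of control where 0% means no effect; miR-21 action dims this reporter so a rising signal means less miR-21 action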
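Using DMEM plus 10% FBS, HeLa miR-21-FLuc cells are incubated with test compounds (final up to about 40uM) for 48 hours; firefly luciferase signal is then imaged following reagent-mediated lysis.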
A549 tox – Nrf2 qHTS screen for inhibitors: counterscreen for cytotoxicity; A549 ARE-Fluc cells, CellTiter-Fluor viability, 18-24 h; Potency, µM (highest dose often 46 µM), for the others: top-dose activity change, negative = cytotoxicity, most hits filed as inhibitors; actives 0.16% (n = 390,000); AID 504648, 2011; also: potency is read from the fitted curve at half-maximal effect; % is scaled to controls: 0 for no effect and ±100 for the full control effect
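A549 ARE-Fluc cells in 5% FBS OPTI-MEM, 5000 cells/well, rested 2 h then exposed to compounds in concentration-response for 18-24 h at 37 °C. Viability by CellTiter-Fluor fluorescence (Ex 405/Em 525) after 30 min; luciferase luminescence (BugLite, 15 min, RT) read afterwards.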
Nrf2 block – Nrf2 qHTS screen for inhibitors; AID 504444, 2011; A549 ARE-Fluc reporter, luciferase luminescence, 18-24 h; actives 2.1% (n = 360,000); Potency, µM (doses to about 46 µM), for the others: top-dose activity change, negative = inhibition, actives largely listed as inhibitors; also: potency is read from the fitted curve at half-maximal effect; % is scaled to controls: 0 for no effect and ±100 for the full control effect; nearly all actives have a fitted effect of over 60% in size
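Quantitative HTS in A549 cells stably bearing an antioxidant response element-firefly luciferase construct. Inhibition of Nrf2-driven transcription was scored by luminescence after 18-24 h of compound exposure at 37 °C.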
TCR act – Activators of T cell receptors: qHTS campaign | primary human leukocytes, anti-CD3, IL-2 HTRF, 48 h | Potency, µM (top dose mostly 9.22 µM), inactives show at the highest dose activation of IL-2 secretion, hits mostly activators | 330,000 tested, under 10 active | AID 504894, 2011; also: % of control where 0% means no effect
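Compounds are tested in HTS on primary human leukocytes co-incubated with a-CD3 beads for 48 hr. IL-2 output is measured by time-resolved FRET.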
Nrf2 activator – qHTS of Nrf2 Activators | AREc32 ARE-luciferase reporter (MCF7-derived line), luminescence, 24 h | actives 0.31% (n = 410,000) | Potency, µM (doses to about 46.1 µM), inactives show at the highest dose activation, actives largely listed as activators; also: potency is read from the fitted curve at half-maximal effect; % of control where 0% means no effect; nearly all actives have a fitted effect of over 65% in size
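AREc32 cells carrying an ARE-driven firefly luciferase reporter were seeded at 1000 cells/well in OPTI-MEM with 5% FBS, then exposed to compound for 24 hr at 37 deg C. Luminescence was read with Steady-Glo after 30 min at RT.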
ClpP mod – qHTS Assay for Activators of ClpP | ATP-dependent Clp protease proteolytic subunit (Bacillus subtilis (strain 168)), P80244 | purified B. subtilis ClpP, FRET peptide cleavage, 20 min | Potency, µM (top dose mostly 57.5 µM), for the others: at the highest dose activity change, negative = active | actives 1.9% (n = 340,000) | AID 651965, 2013; active = well fitted falling curve with a large enough effect; inconclusive = small, poorly fitted or top-dose-only effect; inactive = no such curve, though single readings can be large or run the other way; also: potency is read from the fitted curve at half-maximal effect; the source files actives as falling curves though it sought activators and does not explain the sign; nearly all actives have a fitted effect of over 65% in size
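FRET quenching reversal measured ClpP activation: 10 microg/mL B. subtilis ClpP at pH 8 with the FRET-FV decapeptide, read at 430 nm after 320 nm excitation. The 20-min minus 0-min signal was scaled between DMSO/no-enzyme wells and ADEP (5.8 microM final).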
* = called active by the depositor; ? = inconclusive; . = no result shown; [ ] = remark or other dose. The list is not random: actives were taken first. Their share in the collection is about 3.7%. Unless noted, calls follow the shape of the dose curve; as a rule, active = well fitted curve in the direction sought with a large enough effect; inconclusive = small, poorly fitted or top-dose-only effect, or another doubt; inactive = no such curve, though single readings can be large; an effect the other way counts as inactive or inconclusive.

SMILES | miR-21 reporter | A549 tox | Nrf2 block | TCR act | Nrf2 activator | ClpP mod
CN(C)c1ccc(N=Nc2ccc(/C=C/c3ccnc4ccccc34)cc2)cc1 | . | . | . | . | . | 1%
CCOC(=O)c1sc(NC(=O)c2ccc(S(=O)(=O)N3CCCCC3)cc2)nc1-c1ccccc1 | 8% | -5% | 23µM* | -22%[46.1 µM] | 0% | ?
O=C(CSc1cccc2cccnc12)OCC(=O)c1ccccc1 | -3% | 1% | 14% | . | 10% | 25µM*
O=C(CNC(=S)NC(=O)c1ccccc1Br)c1ccccc1 | -6% | 8% | ? | -6% | 2.2µM* | .
COc1cccc(CNC(=O)c2cnc(N3CCCCC3)c3ccccc23)c1 | -2% | -3% | . | . | 0% | -10%
O=C(/C=C/c1cccs1)c1ccc(Br)cc1 | -17% | -9% | -2% | 4% | ? | -1%
O=S(=O)(Nc1ccc(Cc2ccncc2)cc1)c1ccc(Cl)s1 | 2% | 0% | 18µM* | 1%[46.1 µM] | 0% | -1%
O=S(=O)(O)c1cccc2c(N=Nc3ccc(O)c4ncccc34)cccc12 | 6% | 12µM* | -39% | 2% | -1% | -2%
CC1(C)O[C@@H]2C[C@H]3[C@@H]4C[C@H](F)C5=CC(=O)CC[C@]5(C)[C@H]4[C@@H](O)C[C@]3(C)[C@]2(C(=O)CO)O1 | -34% | -1% | ? | -7% | 0% | -1%
C=CCNC(=S)Nc1ccc(Br)cc1F | -22% | 0% | 23µM* | -1%[46.1 µM] | 3% | 0%
CC1CCCCN1c1nnc(NC(=O)Nc2ccccc2F)s1 (configuration not stated) | 0% | -25% | 21µM* | . | -1% | -3%
Cc1nn(C)cc1CNC(=O)C1CCC(=O)N(Cc2cccc(C(F)(F)F)c2)C1 (configuration not stated) | 0% | -4% | -21% | 10% | 0% | 25µM*
CC(C)Nc1ncnc2c1cnn2Cc1ccccc1Cl | 0% | 2% | 13µM* | 6% | 0% | -3%
O=C1[C@@H]2[C@@H](CN3CN(c4ccccc4)N=C(c4ccccc4)[C@@]23c2ccccc2)C(=O)N1c1ccccc1 | . | 6% | 2% | -4% | -1% | 3.5µM*
Cc1nc(SCC(=O)Nc2ccc(S(=O)(=O)N3CCOCC3)cc2)c2c(C)c(C)sc2n1 | . | ? | 12µM* | 0% | 0% | 1%
Cc1ccc(-c2csc(NC(=O)c3ccc4c(=O)n5c(nc4c3)CCCCC5)n2)cc1 | 17% | 12% | 5.2µM* | 4%[46.1 µM] | 3%[9.22 µM] | -8%
COc1ccc(OC)c(C(c2nnnn2C2CCCC2)N2CCN(c3ccc(F)cc3)CC2)c1 (configuration not stated) | 3% | 16% | . | 4% | 2% | -6%
CCOC(=O)C(CCc1ccccn1)c1ccccc1 (configuration not stated) | . | -14% | -7% | 1% | 0% | 7.9µM*
O=c1[nH]c2cc([N+](=O)[O-])ccc2c2cc(Br)ccc12 | . | . | . | . | 3.2µM* | -1%
COc1cc(/C=C/c2ccnc3ccccc23)ccc1N(C)C | . | . | . | . | . | 0%
CC12CC(c3ccccc3O1)N(C(=O)c1ccco1)C(=S)N2c1ccc(F)cc1 (configuration not stated) | 28% | ? | 16µM* | -2% | 0% | 1%
O=C(CNC(=O)c1ccc(Cl)cc1)OCC(=O)c1ccccc1 | 1% | 0% | 1% | 3% | 0% | 3%
COC(=O)c1cc(NC(=O)CSC2=NCCS2)cc(C(=O)OC)c1 | -2% | 2% | -20% | . | 2% | 25µM*
COc1ccc(OC)c(CNC(=O)c2ccc3c(c2)c(C)c(C)n3Cc2ccc(Cl)cc2)c1 | 21% | 3% | 22% | . | 0% | 32µM*
CCOC(=O)c1c(-c2ccccc2)csc1NC(=S)N(CC)CC | -2% | 1% | -20% | -3%[46.1 µM] | 2% | .
SMILES | miR-21 reporter | A549 tox | Nrf2 block | TCR act | Nrf2 activator | ClpP mod
NC(c1ccc(F)c(F)c1)c1nc(-c2cc(F)cc(F)c2)cs1 (configuration not stated) | . | . | . | . | -1%[9.22 µM] | 1%
O=C(CCC(=O)c1ccc(Cl)cc1)OCC(=O)c1ccccc1 | -5% | -1% | -14% | 5% | 0% | 32µM*
CCN(CC(=O)NCc1cccs1)C(=O)c1cc(S(=O)(=O)N2CCOCC2)ccc1C | -5% | 7% | 3% | -8% | -1% | -10%
Cc1cc(=O)oc2cc(NC(=O)C(C)Oc3cccc(Cl)c3)ccc12 (configuration not stated) | . | -1% | -16% | 4% | 9% | 10µM*
CCN(CC)CCC(c1ccc(OC)cc1)c1c(OC)cc(OC)c2c(C)cc(=O)oc12 (configuration not stated) | . | 12µM* | -5% | . | . | .
O=C1CN(S(=O)(=O)c2ccc3c(c2)OCCO3)CCN1S(=O)(=O)c1c(F)cccc1F | . | -5% | 17% | . | . | .
COc1ccc(C2c3c(n(C)c4ccccc34)C(=O)N2CC(=O)Nc2c(C)cc(C)cc2C)cc1 (configuration not stated) | 14% | -7% | -27% | . | 0% | -3%
COC(=O)c1ccccc1NC(=O)Cn1c(=O)cc(C)c2c(C)nn(C)c21 | 0% | -1% | 9% | . | 0% | 0%
CCCNC(=O)c1ccc2c(c1)C1C3CCC(C3)C1C(c1ccccc1)N2 (configuration not stated) | 17% | ? | 21µM* | -2% | 0% | ?
O=C(CSc1nc2ccccc2c(=O)n1-c1ccccc1)N1CCc2ccccc2C1 | 29% | -12% | ? | -6%[46.1 µM] | 4% | -1%
CC(=O)Oc1c(Cl)cc(Cl)cc1/C=C/c1ccc2ccccc2n1 | -20% | 9% | 16% | -8% | 13µM* | ?
COc1cc(OC)cc(-c2cc3nc4c(c(N5CCN(c6ncccn6)CC5)n3n2)CCCC4)c1 | -19% | -4% | -10% | . | 3% | 35µM*
COc1cccc(C2c3c(ncn(-c4ccc(C)cc4)c3=N)Oc3ccc4ccccc4c32)c1 (configuration not stated) | . | -18% | 11% | . | . | .
Cc1cc(C)c(NC(=O)CSc2nc(=O)[nH]c3c2CCCC3)c(C)c1 | -1% | 2% | . | . | 0% | -9%
Brc1cccc(-c2nc3c4ccccc4ccn3c2Cc2ccccc2)c1 | . | . | . | . | 20% | -21%
COc1ccc(CCC(=O)Nc2ccc(C)c(S(=O)(=O)N(C)C)c2)cc1OC | 22% | -2% | 13µM* | -9%[46.1 µM] | 0% | 1%
